# Calls of active or inactive are those of the source. Rule for the calls: active = hit-call score of the fitted dose curve at least 0.9, where 1 is the maximum; inactive = score below 0.9.
# Tests used:
# [1] = Tanguay_ZF_120hpf_DP24: Oregon State University Tanguay Lab 24 Hour Post-fertilization zebrafish Assay for Delayed Development (AID 2284390)
# In short: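 Dechorionated 5D wild-type zebrafish embryos exposed statically from 6 hpf, one per well, 0.64% DMSO final, 28 C, sealed and dark. Developmental progression scored at 24 hpf by brightfield as binary present/absent; dead embryos excluded.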
# [2] = Tanguay_ZF_120hpf_CRAN: Oregon State University Tanguay Lab 120 Hour Post-fertilization zebrafish Assay for Craniofacial Malformation (AID 2284397)
# In short: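 Dechorionated Tropical 5D wild-type zebrafish embryos, one per well, were statically exposed from 6 to 120 hpf at 28C in 0.64% DMSO, with 5uM trimethyltin chloride as positive control. Craniofacial malformation was scored present/absent by brightfield microscopy, relative to DMSO.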
# [3] = Tanguay_ZF_120hpf_AXIS: Oregon State University Tanguay Lab 120 Hour Post-fertilization zebrafish Assay for Axial Malformation (AID 2284398)
# In short: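 Dechorionated 5D wild-type zebrafish embryos exposed statically, one per well, from 6 to 120 hpf at 28C, 0.64% DMSO. Axial malformation scored as present/absent by brightfield microscopy at 120 hpf; dead embryos not scored.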
# [4] = Tanguay_ZF_120hpf_MORT: Oregon State University Tanguay Lab 120 Hour Post-fertilization zebrafish Assay for Mortality (AID 2284399)
# In short: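 Dechorionated wild-type Tropical 5D zebrafish embryos, one per well from 6 hpf, static exposure to 120 hpf at 28C in sealed dark plates, 0.64% DMSO final. Mortality scored as binary by brightfield at 24 and 120 hpf.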
# [5] = Tanguay_ZF_120hpf_EDEM: Oregon State University Tanguay Lab 120 Hour Post-fertilization zebrafish Assay for Edema Malformation (AID 2284400)
# In short: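 Dechorionated Tropical 5D wild-type embryos, one per well, statically exposed from 6 to 120 hpf at 28C in 0.64% DMSO. Edema scored present/absent by brightfield microscopy at 120 hpf; dead embryos not scored; fit versus DMSO.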
# [6] = Tanguay_ZF_120hpf_BRN: Oregon State University Tanguay Lab 120 Hour Post-fertilization zebrafish Assay for Brain Region Malformation (AID 2284402)
# In short: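 Dechorionated wild-type Tropical 5D zebrafish embryos exposed statically from 6 to 120 hpf at 28C, one per well, 0.64% DMSO final. Brain malformation scored at 120 hpf by brightfield as present/absent; dead embryos not scored.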
# [7] = Tanguay_ZF_120hpf_TCHR: Oregon State University Tanguay Lab 120 Hour Post-fertilization zebrafish Assay for Touch Responsive (AID 2284403)
# In short: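 Dechorionated Tropical 5D wild-type zebrafish embryos, one per well from 6 hpf, were statically exposed to 120 hpf at 28 °C (0.64% DMSO). Touch response was scored present/absent at 120 hpf and not scored in dead larvae.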
# [8] = Tanguay_ZF_120hpf_ANY: Oregon State University Tanguay Lab 120 Hour Post-fertilization zebrafish Assay for Any Mortality and Malformation (AID 2284404)
# In short: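 Dechorionated Tropical 5D wild-type embryos, one per well from 6 hpf, static exposure in sealed, dark plates at 28C until 120 hpf, 0.64% DMSO final. Brightfield scoring of mortality and malformations as binary presence/absence, pooling 13 morphology endpoints.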
# [9] = CCTE_Padilla_ZF_Score.Craniofacial: CCTE's 144 Hour Post-fertilization zebrafish Assay Score for Craniofacial Malformation, Padilla Lab (AID 2284405)
# In short: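 Wild-type zebrafish embryos (with chorions), one per well in 10% Hanks', were dosed at 6–8 hpf in sealed plates and kept at 26C. They were rinsed at 5 dpf. At 6 dpf two blinded assessors scored craniofacial malformations by brightfield stereomicroscopy.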
# [10] = CCTE_Padilla_ZF_Score.Edema: CCTE's 144 Hour Post-fertilization zebrafish Assay Score for Edema Malformation, Padilla Lab (AID 2284406)
# In short: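 Wild-type zebrafish embryos, one per well in Hanks' solution, dosed at 6-8 hpf, sealed and reared at 26C on a 14:10 h cycle; rinsed on 5 dpf. At 6 dpf, blinded assessors scored edema by stereomicroscopy.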
# [11] = CCTE_Padilla_ZF_Score.Spine: CCTE's 144 Hour Post-fertilization zebrafish Assay Score for Spine Malformation, Padilla Lab (AID 2284407)
# In short: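 Wild-type zebrafish embryos, one per well in Hanks' solution, dosed at 6–8 hpf in sealed plates at 26C, 14:10 h light:dark; rinsed at 5 dpf. Two blinded assessors scored spinal defects by stereomicroscopy at 6 dpf; fitted versus DMSO.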
# [12] = CCTE_Padilla_ZF_Score.Swim_bladder: CCTE's 144 Hour Post-fertilization zebrafish Assay Score for Swim Bladder Malformation, Padilla Lab (AID 2284408)
# In short: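 Wild-type zebrafish embryos, one per well in 10% Hanks', dosed at 6–8 hpf, sealed, reared at 26C and rinsed at 5 dpf. Blinded assessors scored uninflated swim bladder by stereomicroscopy at 6 dpf, relative to DMSO.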
# [13] = CCTE_Padilla_ZF_Score.Living: CCTE's 144 Hour Post-fertilization zebrafish Assay Score for Viability, Padilla Lab (AID 2284410);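 note: larval death at 6 dpf judged by absent heartbeat or coagulation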
# In short: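 Wild-type zebrafish embryos were exposed singly from 6–8 hpf in sealed wells of Hanks' solution at 26C, then rinsed at 5 dpf. At 6 dpf, blinded assessors scored mortality (no heartbeat or coagulation) by stereomicroscopy, fitted against DMSO.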
# [14] = CCTE_Padilla_ZF_Score.General: CCTE's 144 Hour Post-fertilization zebrafish Assay Score for General Malformation, Padilla Lab (AID 2284411)
# In short: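 Wild-type zebrafish embryos were plated singly at 6-8 hpf in 10% Hanks' and exposed in sealed wells at 26C until rinsed on 5 dpf. At 6 dpf two blinded assessors scored mortality, hatching and malformations by stereomicroscopy; gain-of-signal versus DMSO.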
# [15] = CCTE_Padilla_ZF_Score.Tail: CCTE's 144 Hour Post-fertilization zebrafish Assay Score for Tail Malformation, Padilla Lab (AID 2284414)
# In short: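 Wild-type zebrafish embryos, one per well in 200 uL 10% Hanks', dosed at 6-8 hpf, sealed, and kept at 26 C on a 14:10 h light cycle. Chemical was rinsed out at 5 dpf. Blinded brightfield scoring of tail defects followed at 6 dpf.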
# [16] = CCTE_Padilla_ZF_Score.Blood_pooling: CCTE's 144 Hour Post-fertilization zebrafish Assay Score for Blood Pooling, Padilla Lab (AID 2284415)
# In short: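 Wild-type outbred zebrafish embryos, one per well in 10% Hanks', exposed from 6–8 hpf in sealed plates at 26C on 14:10 h light:dark, rinsed at 5 dpf. Blinded stereomicroscope scoring of blood pooling at 6 dpf; gain-of-signal versus DMSO.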
# [17] = CCTE_Padilla_ZF_Score.Any: CCTE's 144 Hour Post-fertilization zebrafish Assay Score for Any Mortality or Malformation, Padilla Lab (AID 2284416)
# In short: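 Wild-type zebrafish embryos with chorions, one per well in 10% Hanks' from 6–8 hpf, dosed in sealed plates at 26 C, 14:10 h light:dark; rinsed at 5 dpf; blinded scoring at 6 dpf for death or malformation, versus DMSO.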
# [18] = CCTE_Padilla_ZF_Score.Position: CCTE's 144 Hour Post-fertilization zebrafish Assay Score for Position, Padilla Lab (AID 2284409)
# In short: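 Wild-type zebrafish embryos (with chorions) exposed singly from 6–8 hpf in sealed wells of Hanks' solution at 26C, rinsed at 5 dpf. At 6 dpf, blinded assessors scored abnormal water-column position by brightfield stereomicroscopy, relative to DMSO.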
smiles,measurement,setting,value
O=S(=O)(O)C(F)(F)C(F)(F)C(F)(F)C(F)(F)C(F)(F)C(F)(F)C(F)(F)F,outcome,[1],inactive
same,AC50,[2],33.4 µM (active)
same,AC50,[3],49.5 µM (active)
same,outcome,[4],inactive
same,AC50,[5],46.3 µM (active)
same,AC50,[6],52.4 µM (active)
same,AC50,[7],43.2 µM (active)
same,AC50,[8],33 µM (active)
same,AC50,[9],65.3 µM (active)
same,AC50,[10],25.8 µM (active)
same,outcome,[11],inactive
same,AC50,[12],21.3 µM (active)
same,AC50,[13],71 µM (active)
same,AC50,[14],16.6 µM (active)
same,AC50,[15],31.2 µM (active)
same,AC50,[16],63.4 µM (active)
same,AC50,[17],21.3 µM (active)
FC1CC(F)(F)C(F)(F)C1(F)F (stereo unspecified),outcome,[1],inactive
same,outcome,[2],inactive
same,outcome,[3],inactive
same,outcome,[4],inactive
same,outcome,[5],inactive
same,outcome,[6],inactive
same,outcome,[7],inactive
same,outcome,[8],inactive
C=CC(F)(F)C(F)(F)C(F)(F)C(F)(F)C(F)(F)C(F)(F)C(F)(F)C(F)(F)C=C,outcome,[1],inactive
same,outcome,[2],inactive
same,outcome,[3],inactive
same,outcome,[4],inactive
same,outcome,[5],inactive
same,outcome,[6],inactive
same,outcome,[7],inactive
same,AC50,[8],10.3 µM (active)
C=C(C)C(=O)OCC(F)(F)C(F)(F)C(F)(F)F,outcome,[1],inactive
same,outcome,[2],inactive
same,outcome,[3],inactive
same,outcome,[4],inactive
same,outcome,[5],inactive
same,outcome,[6],inactive
same,outcome,[7],inactive
same,outcome,[8],inactive
same,outcome,[9],inactive
same,outcome,[10],inactive
same,outcome,[11],inactive
same,outcome,[12],inactive
same,outcome,[13],inactive
same,outcome,[14],inactive
same,outcome,[15],inactive
same,outcome,[16],inactive
same,outcome,[17],inactive
FC(F)(F)C(F)(F)C(F)(F)C(F)(F)C(F)(F)C(F)(F)C(F)(F)Br,outcome,[1],inactive
same,outcome,[2],inactive
same,outcome,[3],inactive
same,outcome,[4],inactive
same,outcome,[5],inactive
same,outcome,[6],inactive
same,outcome,[7],inactive
same,outcome,[8],inactive
same,outcome,[9],inactive
same,outcome,[10],inactive
same,outcome,[11],inactive
same,outcome,[12],inactive
same,outcome,[13],inactive
same,outcome,[14],inactive
same,outcome,[15],inactive
same,outcome,[16],inactive
same,outcome,[17],inactive
C=CC(=O)OCC(F)(F)C(F)(F)C(F)(F)C(F)(F)C(F)(F)C(F)(F)C(F)(F)F,outcome,[1],inactive
same,outcome,[2],inactive
same,outcome,[3],inactive
same,outcome,[4],inactive
same,outcome,[5],inactive
same,outcome,[6],inactive
same,outcome,[7],inactive
same,outcome,[8],inactive
same,outcome,[9],inactive
same,outcome,[10],inactive
same,outcome,[11],inactive
same,outcome,[12],inactive
same,outcome,[13],inactive
same,outcome,[14],inactive
same,outcome,[15],inactive
same,outcome,[16],inactive
same,outcome,[17],inactive
OCCCC(F)(F)C(F)(F)C(F)(F)F,outcome,[1],inactive
same,outcome,[2],inactive
same,outcome,[3],inactive
same,outcome,[4],inactive
same,outcome,[5],inactive
same,outcome,[6],inactive
same,outcome,[7],inactive
same,outcome,[8],inactive
same,outcome,[9],inactive
same,outcome,[10],inactive
same,outcome,[11],inactive
same,outcome,[12],inactive
same,outcome,[13],inactive
same,outcome,[14],inactive
same,outcome,[15],inactive
same,outcome,[16],inactive
same,outcome,[17],inactive
O=C(O)C(F)(F)C(F)(F)OC(F)(F)F,outcome,[1],inactive
same,outcome,[2],inactive
same,outcome,[3],inactive
same,outcome,[4],inactive
same,outcome,[5],inactive
same,outcome,[6],inactive
same,outcome,[7],inactive
same,outcome,[8],inactive
same,outcome,[9],inactive
same,outcome,[10],inactive
same,outcome,[11],inactive
same,outcome,[12],inactive
same,outcome,[13],inactive
same,outcome,[14],inactive
same,outcome,[15],inactive
same,outcome,[16],inactive
same,outcome,[17],inactive
FC(F)(F)C(F)(F)CNCC(F)(F)C(F)(F)F,outcome,[1],inactive
same,outcome,[2],inactive
same,outcome,[3],inactive
same,outcome,[4],inactive
same,outcome,[5],inactive
same,outcome,[6],inactive
same,outcome,[7],inactive
same,outcome,[8],inactive
same,outcome,[9],inactive
same,outcome,[10],inactive
same,outcome,[11],inactive
same,AC50,[12],0.00275 µM (active)
same,outcome,[18],inactive
same,outcome,[13],inactive
same,outcome,[14],inactive
same,outcome,[15],inactive
same,outcome,[16],inactive
same,AC50,[17],0.00326 µM (active)
